The values that follow come from PubChem BioAssay (NCI).

Assay [1] is described as follows: NCI Yeast Anticancer Drug Screen. Data for the rad50 strain (AID 155).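 Note: 0% = growth of vehicle-only cultures of the same strain.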 As to conditions: S. cerevisiae rad50 strain growth inhibition, hits give high values. An outline of the steps:
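Genetically altered yeast (DNA repair pathway); compound treatment; growth inhibition vs vehicle ctrl.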

Assay [2] can be described thus: NCI Yeast Anticancer Drug Screen. Data for the mec2-1 strain (AID 157). The settings on record: S. cerevisiae mec2-1 strain, hits give high values. Put shortly:
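Using mec2-1 yeast: add compound, measure growth, express inhibition versus vehicle-treated cultures.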

Assay [3] is described as follows: NCI Yeast Anticancer Drug Screen. Data for the sgs1 mgt1 strain (AID 161).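 Note: 0% = growth of cultures given vehicle only.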 The settings on record: S. cerevisiae sgs1 mgt1 strain, hits give high values. Put shortly:
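Yeast cells carrying a defined DNA-repair defect were exposed to test compounds. Growth inhibition was measured relative to vehicle-treated controls.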

Assay [4] can be described thus: NCI Yeast Anticancer Drug Screen. Data for the cln2 rad14 strain (AID 165).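 Note: 0% = growth equal to vehicle treated cultures.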 The settings on record: S. cerevisiae cln2 rad14 strain, hits give high values. Put shortly:
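Yeast strain cln2 rad14, bearing defects in cell cycle control and DNA repair, serves as the test system; values reflect growth inhibition compared with vehicle.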

A short description of assay [5]: NCI Yeast Anticancer Drug Screen. Data for the bub3 strain (AID 167). The settings on record: S. cerevisiae bub3 mutant strain, hits give high values. An outline of the steps: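 Yeast carrying a defined mutation is treated with each compound, and growth is compared with that of vehicle-exposed cells to give inhibition.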
The nature of assay [6]: NCI Yeast Anticancer Drug Screen. Data for the mlh1 rad18 strain (AID 175). As to conditions: S. cerevisiae mlh1 rad18 strain growth inhibition, hits give high values. Put shortly:
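Steps: expose repair-defective yeast to compound; measure growth; express inhibition against vehicle-treated controls.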

The mark [7] stands for this setting: at 5.0 µM (retest, dose inferred, filed as 0.5).
Where [8] appears, read: at 50.0 µM (retest, dose inferred, filed as 5.0).

The panel holds about 79,000 compounds, 15% with a hit somewhere; the sample as a whole holds those more often. A number with no mark means an inactive call. The source made the active and inactive calls. Cut-off read from the data, not from the text of the source: active = growth inhibition above about 70%; inactive = the rest.

As for `O=[N+]([O-])c1ccc2c(c1)[n+]([O-])c1[nH]c3ccccc3c1[n+]2[O-]` (tested in a mixture with another compound), the growth inhibition was 85% (active) in assay [1] (setting [7]); 88% (active) in assay [1] (setting [8]); 93.2% (active) in assay [1] (at 50.0 µM); 55% in assay [2] (setting [7]); 89% (active) in assay [2] (setting [8]); 87.4% (active) in assay [2] (at 50.0 µM). The growth inhibition in assay [3] (setting [7]) was 68%; in assay [3] (setting [8]), 91% (active); in assay [3] (at 50.0 µM), 82.9% (active); in assay [4] (setting [7]) it was 48%; in assay [4] (setting [8]) it was 85% (active); in assay [4] (at 50.0 µM), 89.8% (active). The growth inhibition in assay [5] (setting [7]) was 64%; in assay [5] (setting [8]), 90% (active); in assay [5] (at 50.0 µM), 81.8% (active); in assay [6] (setting [7]) it was 78% (active); in assay [6] (setting [8]) it was 91% (active); in assay [6] (at 50.0 µM) it was 86.3% (active).

For the molecule `O=C(O)c1ccc(Br)cc1C(=O)c1ccccc1`, the growth inhibition was -18% in assay [1] (setting [7]); -15% in assay [1] (setting [8]); 1.15% in assay [1] (at 50.0 µM); -19% in assay [2] (setting [7]); 10% in assay [2] (setting [8]); 9.45% in assay [2] (at 50.0 µM). For the same molecule, the growth inhibition in assay [3] (setting [7]) is -2%; in assay [3] (setting [8]) it was 1%; in assay [3] (at 50.0 µM) it was -3.3%; in assay [4] (setting [7]), 31%; in assay [4] (setting [8]), -38%; in assay [4] (at 50.0 µM), 11.8%. Also, the growth inhibition in assay [5] (setting [7]) is 8%; in assay [5] (setting [8]), -18%; in assay [5] (at 50.0 µM) it was 6.35%; in assay [6] (setting [7]), -11%; in assay [6] (setting [8]), 6%; in assay [6] (at 50.0 µM), -20.4%.

With `N#CCCN(CCC#N)Cc1c(O)c(O)c(CN(CCC#N)CCC#N)c2ccccc12`, the growth inhibition is -2% in assay [1] (setting [7]); 12% in assay [1] (setting [8]); 61.1% in assay [1] (at 50.0 µM); -1% in assay [2] (setting [7]); 41% in assay [2] (setting [8]); 48% in assay [2] (at 50.0 µM). In addition, the growth inhibition in assay [3] (setting [7]) is -10%; in assay [3] (setting [8]) it was 46%; in assay [3] (at 50.0 µM) it was 59.2%; in assay [4] (setting [7]), 0%; in assay [4] (setting [8]), -7%; in assay [4] (at 50.0 µM) it was 46.2%. For the same molecule, the growth inhibition in assay [5] (setting [7]) was -3%; in assay [5] (setting [8]) it was 26%; in assay [5] (at 50.0 µM) it was 54%; in assay [6] (setting [7]), -4%; in assay [6] (setting [8]) it was 25%; in assay [6] (at 50.0 µM), 59%.

For `O=C(CC(O)(C(F)(F)F)C(F)(F)F)C(c1ccccc1)C(O)(C(F)(F)F)C(F)(F)F` (stereo not drawn), the growth inhibition in assay [1] (setting [7]) was 6%; in assay [1] (setting [8]), 82% (active); in assay [1] (at 50.0 µM), 71.8% (active); in assay [2] (setting [7]) it was 13%; in assay [2] (setting [8]) it was 79% (active); in assay [2] (at 50.0 µM), 91.5% (active). Moreover, the growth inhibition in assay [3] (setting [7]) is -3%; in assay [3] (setting [8]), 86% (active); in assay [3] (at 50.0 µM) it was 84.2% (active); in assay [4] (setting [7]) it was 13%; in assay [4] (setting [8]) it was 92% (active); in assay [4] (at 50.0 µM), 90.5% (active). Moreover, the growth inhibition is -14% in assay [5] (setting [7]); 41% in assay [5] (setting [8]); 83.2% (active) in assay [5] (at 50.0 µM); 5% in assay [6] (setting [7]); 93% (active) in assay [6] (setting [8]); 93.6% (active) in assay [6] (at 50.0 µM).

Consider `Clc1ccc(C2SCc3nc4ccccc4n32)c(Cl)c1` (stereo not drawn), for which the growth inhibition was -7% in assay [1] (setting [7]); 96% (active) in assay [1] (setting [8]); 99% (active) in assay [1] (at 50.0 µM); -6% in assay [2] (setting [7]); 97% (active) in assay [2] (setting [8]); 99.1% (active) in assay [2] (at 50.0 µM). The growth inhibition was 4% in assay [3] (setting [7]); 95% (active) in assay [3] (setting [8]); 99.2% (active) in assay [3] (at 50.0 µM); -17% in assay [4] (setting [7]); 98% (active) in assay [4] (setting [8]); 97.9% (active) in assay [4] (at 50.0 µM). Moreover, the growth inhibition in assay [5] (setting [7]) is 9%; in assay [5] (setting [8]) it was 96% (active); in assay [5] (at 50.0 µM) it was 98.7% (active); in assay [6] (setting [7]), -10%; in assay [6] (setting [8]), 94% (active); in assay [6] (at 50.0 µM) it was 71.9% (active).

Regarding `O=C1CSC(=S)N1c1cccc(Cl)c1`, the growth inhibition in assay [1] (setting [7]) is 20%; in assay [1] (setting [8]), 28%; in assay [1] (at 50.0 µM), 40.5%; in assay [2] (setting [7]), 15%; in assay [2] (setting [8]), 23%; in assay [2] (at 50.0 µM), 86% (active). Besides, the growth inhibition in assay [3] (setting [7]) was 13%; in assay [3] (setting [8]), 94% (active); in assay [3] (at 50.0 µM), 79.6% (active); in assay [4] (setting [7]), 9%; in assay [4] (setting [8]), 73% (active); in assay [4] (at 50.0 µM), 19.4%. The growth inhibition in assay [5] (setting [7]) was 8%; in assay [5] (setting [8]), 92% (active); in assay [5] (at 50.0 µM), 70.2% (active); in assay [6] (setting [7]) it was 24%; in assay [6] (setting [8]) it was 48%; in assay [6] (at 50.0 µM) it was 91.7% (active).
